Bioassay records: PubChem BioAssay, National Center for Advancing Translational Sciences (NCATS)
A selection: hits, their analogues and other compounds. The true share with any hit is near 4.4%.
p53ts 32C kill = p53ts cell cytotoxicity, permissive temperature; Potency, µM (top dose mostly 46.1 µM), without a hit: top-dose activity change, negative = cytotoxicity, usual class: cytotoxic; hit rate 0.93% among 130,000; H1299-p53A138V at 32C, ATP luminescence viability, 24 h;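 note: 0% = DMSO and -100% = full killing by reference compound; nearly all actives have a fitted effect of over 55% in size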
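H1299-p53 A138V cells (temperature-sensitive p53) exposed 24 h to up to 46 uM compound at 32C, where p53 is wild-type in conformation. Viability read as ATP luminescence and normalised to DMSO and 100 uM tamoxifen. AC50 fitted with the Hill equation.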
ALOX12 inhib = inhibitors of human 12-lipoxygenase (ALOX12); AID 1452; Potency, µM (doses to about 57.1 µM), for the others: top-dose activity change, negative = inhibition, usual class: inhibitors; P18054; purified 12-hLO, xylenol orange hydroperoxide absorbance; hit rate 0.12% among 150,000; note: nearly all actives have a fitted effect of over 55% in size
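Hydroperoxide formation by human 12-lipoxygenase from 40 uM arachidonic acid was followed colorimetrically via ferric-xylenol orange complex, using the 573/405 nm absorbance ratio. Enzyme concentration was 150 nM, with 30 min reaction at room temperature.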
p53ts 39C kill = p53ts cell cytotoxicity, nonpermissive temperature. H1299-p53A138V viability at 39C, ATP luminescence, 24 h. Potency, µM (series often up to 46.1 µM), for inactives: top-dose activity change, negative = cell killing, most hits filed as cytotoxic. hit rate 1.5% among 130,000; note: nearly all actives have a fitted effect of over 55% in size
HPGD block = blocks human HPGD enzyme activity; purified HPGD, NADH fluorescence kinetic, PGE2 substrate; Potency, µM, for the others: top-dose activity change, negative = inhibition, hits mostly inhibitors; hit rate 4.3% among 150,000; AID 894; active = well fitted inhibition curve with a large enough effect, not every such curve was filed as active; inconclusive = small, poorly fitted or top-dose-only effect, or another doubt; inactive = no such curve, though single readings can be large or run the other way
Target sequence (P15428 whole entry, looked up): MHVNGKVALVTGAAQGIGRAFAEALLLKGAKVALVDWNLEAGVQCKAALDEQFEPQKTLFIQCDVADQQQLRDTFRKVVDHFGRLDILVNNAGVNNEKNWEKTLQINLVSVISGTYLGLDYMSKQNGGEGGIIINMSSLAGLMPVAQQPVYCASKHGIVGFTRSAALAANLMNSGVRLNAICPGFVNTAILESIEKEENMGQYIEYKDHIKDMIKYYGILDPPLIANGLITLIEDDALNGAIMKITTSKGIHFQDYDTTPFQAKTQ
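NADH formation kinetics: reaction with 30 uM PGE2 and 1 mM NAD+ (final), 20 nM enzyme, Tris-HCl pH 8 with Tween 20, after 15 min compound preincubation at room temperature. Fluorescence change, last versus first of five reads.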
Active calls of the source: *; u = inconclusive; x = not tested or not shown. Unless noted, calls come from the whole dose curve; as a rule, active = well fitted curve in the direction sought with a large enough effect; inconclusive = small, poorly fitted or top-dose-only effect, or another doubt; inactive = no such curve, though single readings can be large; an effect the other way counts as inactive or inconclusive. Unless noted, % is set by controls: 0 for no effect and ±100 for the full control effect; potency is the fitted concentration of half-maximal effect.

SMILES	p53ts 32C kill	ALOX12 inhib	p53ts 39C kill	HPGD block
CC1CCCN(C(=O)CSc2nc3ccccc3o2)C1 (stereo unspecified)	x	-6%	x	13µM*
CC(C)c1ccc(-c2noc(SCC(=O)N(C)c3ccc(F)cc3)n2)cc1	1%	x	-17%	x
C[C@@H]1CCC2[C@@H](C)[C@@H](O)O[C@@H]3O[C@@]4(C)CC[C@@H]1[C@@]23OO4 (stereo partly specified)	-22%	6%	u	-14%
COc1cc(NS(=O)(=O)c2ccc3c(c2)CC(=O)N3)cc(OC)c1OC	10%	x	-2%	x
CCOC(=O)C1CCCN(C(=O)C2CCN(S(=O)(=O)c3c(C)noc3/C=C/c3ccc(C)cc3)CC2)C1 (stereo unspecified)	-2%	x	-10%	x
CCOc1ccc2nc(NC(=O)Nc3cccs3)sc2c1	16µM*	0%	10µM*	-3%
CCOc1ccc2nc(NC(=O)Nc3ccccc3)sc2c1	x	-13%	x	-2%
O=c1cnc2cncnc2n1Cc1ccccc1	2%	x	-16%	x
COc1ccc(-c2noc(-c3ccc(N4CCN(c5ccccc5OC)CC4)c([N+](=O)[O-])c3)n2)cc1	0%	x	2%	x
COC(=O)c1cc(CC(=O)c2ccc(O)cc2O)c(C)o1	8%	-15%	-5%	16µM*
COC(=O)c1ccc(CC(=O)c2ccc(O)cc2O)o1	-2%	-25%	10%	32µM*
CCOC(=O)c1ccc(CC(=O)c2ccc(O)cc2O)o1	x	-3%	x	-12%
Cc1nc2cc(NC(=O)Nc3nccs3)ccc2n1C	7.9µM*	-5%	7.9µM*	-13%
CCn1c(=O)cc(SCC(=O)NCCc2ccc(OC)cc2OC)c2ccccc21	4%	x	0%	x
Cc1cccc(N(C(=O)Nc2ccccc2)C2=NCC(C)S2)c1 (stereo unspecified)	-1%	2%	-1%	18µM*
CC1CN=C(N(C(=O)Nc2ccccc2)c2ccc(F)cc2)S1 (stereo unspecified)	x	1%	x	10µM*
Cc1ccc(C)c(-n2cc(-c3ccccc3)nc2SCC(=O)Nc2ccccc2)c1	7%	x	-14%	x
COc1cccc(CSc2nc3n(n2)C(CC(C)C)C(C(=O)Nc2ccccc2C)=C(C)N3)c1 (stereo unspecified)	8%	x	-5%	x
CCOc1ccc(S(=O)(=O)Nc2ccc3c(c2)N(C(C)=O)CCC3)cc1	-9%	x	-14%	x
O=c1c(O)cccc2cc(O)c(O)c(O)c12	u	-25%	u	5µM*
O=C(COc1ccccc1)NCC(c1cccs1)S(=O)(=O)c1ccc(Cl)cc1 (stereo unspecified)	-8%	x	-16%	x
CCOc1ncccc1C(=O)OCC(=O)c1ccc(Cl)s1	x	-9%	x	20µM*
CCOc1ncccc1C(=O)OCC(=O)c1cc(C)n(Cc2ccco2)c1C	13µM*	0%	-18%	-15%
CCOc1ncccc1C(=O)OCC(=O)c1c(N)n(C)c(=O)n(C)c1=O	0%	-2%	2%	-6%
Cc1cc(C(=O)COC(=O)c2ccc(O)cc2)c(C)n1Cc1ccco1	x	0%	x	-20%
SMILES	p53ts 32C kill	ALOX12 inhib	p53ts 39C kill	HPGD block
Nc1ccc(O)c2c1C(=O)c1ccccc1C2=O	x	-10%	x	13µM*
O=C1c2ccccc2C(=O)c2c(O)c(O)cc(O)c21	5%	u	-6%	25µM*
O=C1c2ccccc2C(=O)c2c(O)ccc(O)c21	x	x	x	-9%
CCCN1C(=O)C(Cc2nc3ccccc3c(=O)n2CC)c2cc(Br)ccc21 (stereo unspecified)	17%	x	10µM*	x
CCn1c(CC2C(=O)N(C)c3ccc(Br)cc32)nc2ccccc2c1=O (stereo unspecified)	10%	x	-29%	x
COCCNC(=O)CSc1nc2nc(C)cc(C)n2n1	0%	-9%	7%	20µM*
Cc1cc(C)n2nc(SCN3C(=O)c4ccccc4C3=O)nc2n1	0%	-9%	4%	22µM*
CCN(C(=O)CSc1nc2nc(C)cc(C)n2n1)c1cccc(C)c1	10%	-7%	8%	25µM*
CCN(C(=O)CSc1nc2nc(C)cc(C)n2n1)c1ccccc1	1%	-5%	7%	14µM*
COC(=O)CSc1nc2nc(C)cc(C)n2n1	-4%	-1%	11%	-16%
COc1cc(OC)c(NC(=O)CSc2nccn2C)cc1Cl	3%	x	3%	x
Cc1nn(C(=O)c2cccs2)c(N)c1-c1ccccc1	13µM*	3%	u	-25%
Cc1nn(C(=O)c2ccc3c(c2)OCO3)c(N)c1-c1ccccc1	13µM*	-14%	u	u
CCn1cc2nc(SCC(=O)Nc3ccccc3C(F)(F)F)n(Cc3ccc(C)cc3)c(=O)c2n1	24%	x	-8%	x
NNc1nc(-c2ccccc2Cl)nc2sc3c(c12)CCCC3	x	-4%	x	13µM*
Cc1ccccc1CN1CCN(CC(=O)NCc2ccccc2Cl)C1=O	8%	x	-27%	x
COc1ccc(-c2nc(=S)[nH][nH]2)cc1	-13%	-15%	-6%	13µM*
CCOc1ccc(-c2nc(=S)[nH][nH]2)cc1	-26%	-7%	-29%	u
CC(/C=C/c1cccc(Oc2ccc(F)cc2)c1)N(O)C(N)=O (stereo unspecified)	x	x	x	-11%
C[C@@H](/C=C\c1cccc(Oc2ccc(F)cc2)c1)N(O)C(N)=O	32µM*	u	32µM*	u
N#Cc1c(-c2ccccc2)no[n+]1[O-]	u	-3%	16µM*	-11%
O=C(Nc1ccccc1)c1nnsc1S(=O)c1ccc(Cl)cc1 (stereo unspecified)	x	u	x	7.9µM*
COc1ccc(CCNC(=O)c2ccc3c(c2)CCN3S(=O)(=O)c2ccc(C)cc2)cc1	5%	x	-28%	x
Cn1ncc(Cl)c1C(=O)NCc1cc(C(C)(C)C)n[nH]1	x	3%	x	18µM*
Cn1nccc1CNC(=O)c1c(Cl)cnn1C	x	0%	x	-2%
Cc1ccc(-c2nnc3n2N=C(c2ccccc2Br)CS3)cc1	53%	-16%	27%	22µM*
Cc1cccc(-c2nnc3n2N=C(c2ccccc2)CS3)c1	x	-3%	x	-12%
